PGC1a acetyl inh: PGC1a acetylation modulation, inhibitor mode | inhibition, % at 15.6 µM | U2OS PGC1a acetylation, AlphaScreen anti-acetyl-lysine; with virally co-expressed GCN5 acetyltransferase | 0.17% of 350,000 active;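 active means every replicate shows inhibition of at least 40%; inconclusive means mean inhibition at least 40% but some replicate below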;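 further: 0% = neutral control wells and 100% = positive control wells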
INS-1E GSIS act: primary screen for activators of insulin secretion dependent on glucose, INS-1E cells, GLuc reporter luminescence; INS-1E GLuc reporter insulin secretion, 2-3 h; activation, % at 16.6 µM; 0.61% of 370,000 active; AID 743287;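 active means lowest replicate activation of at least 40%, so every replicate reaches that level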;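 further: 0% = median of neutral control wells and 100% = median of IBMX positive control wells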
PAX8 inh HTS: lowers PAX8-driven luciferase in RMG-I cells | RMG-I TPO-luciferase reporter, SteadyGlo, 24 h | 1.2% of 360,000 active | inhibition, % at 12.6 µM;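 active means mean replicate inhibition at least 60% with every replicate also reaching 60%; inconclusive means only one of the two criteria is met; inactive means mean below 60% and not all replicates reaching 60%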;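 further: luciferase light reporting Pax8 driven TPO promoter activity; plate controls were median of neutral control wells for no effect and mitoxantrone controls for full effect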
HIV Env fusion: blocks HIV Env-driven cell-cell fusion | AID 651610 | HeLa-JRFL Env/CEM21 cell fusion, luciferase | 1.1% of 360,000 active | inhibition, % at 12.3 µM;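 active means mean replicate inhibition score of at least 50 and every replicate individually at or above 50; inconclusive means only one of the two criteria met; inactive means mean below 50 and not all replicates reaching 50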;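 further: 0% = plate neutral controls and 100% = maraviroc near 300 nM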
EWS-Fli block: blocks EWS/Fli oncoprotein-driven transcription | A673 NR0B1-luciferase reporter, viability-normalised | 0.67% of 350,000 active | inhibition, % at 12.6 µM;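 active means mean inhibition of at least 50% after viability correction, with every replicate also passing that limit; inconclusive means mean reaches 50% but only one of two replicates passes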;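 further: firefly luciferase signal divided by Alamar Blue viability fluorescence both relative to DMSO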
CFTR F508del cor: correctors of CFTR F508del function in bronchial epithelial cells | CFBE cells, YFP halide quenching; stimulated with forskolin plus potentiator P3; % fluorescence drop versus neutral controls | activity (quench increase), % at 7.58 µM | 0.36% of 350,000 active | AID 720511;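 active means mean added fluorescence quench of at least 8% versus neutral control, with both replicates also reaching 8%; inconclusive means only one of the mean or replicate conditions met; inactive means mean below 8% and not both replicates reaching 8%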;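 further: cells transiently co-express mutant CFTR-F508del with the halide-sensitive YFP; corrector assay measuring rescue of mutant channel to the surface after 24 h compound exposure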
An asterisk follows results filed as active; ? = inconclusive; / = no result shown; [ ] = remark or other dose. Hits are enriched below; roughly 2.7% of the tested compounds scored in any of these assays.

SMILES | PGC1a acetyl inh | INS-1E GSIS act | PAX8 inh HTS | HIV Env fusion | EWS-Fli block | CFTR F508del cor
C[C@@H]1CCCCO[C@@H](CN(C)Cc2ccc(C(F)(F)F)cc2)[C@@H](C)CN([C@H](C)CO)C(=O)c2cc(NC(=O)Cc3ccccc3)ccc2O1 | 8 | -8 | 7 | 1[16.7 µM] | -12 | 6
CCCC(=O)N1CCC2(CC1)CN(C(=O)C1CCOCC1)[C@@H](CO)c1[nH]c3cc(OC)ccc3c12 | -2 | 9 | / | / | -4 | 0
COc1ccc2c3c(n(C)c2c1)[C@H](CO)N(Cc1nccs1)CC31CN(C(C)=O)C1 | 1 | 21 | / | / | 7 | 3
CS(=O)(=O)c1ncc(Cl)c(C(=O)Nc2ccc3ccccc3c2)n1 | / | 68 | 89* | -260 | 84* | -2
C[C@@H]1CN([C@@H](C)CO)C(=O)c2cccc(NS(=O)(=O)c3ccc(F)cc3)c2O[C@H]1CN(C)Cc1ccc(C(=O)Nc2ccccc2N)cc1 | -8 | 14 | -21 | / | 37 | 0
C[C@@H]1CCCCO[C@H](CN(C)C(=O)c2ccccc2)[C@@H](C)CN([C@H](C)CO)C(=O)c2cc(NC(=O)Nc3ccc4c(c3)OCO4)ccc2O1 | 10 | 10 | 4 | -14[16.7 µM] | -1 | -1
NS(=O)(=O)c1ccc(CCNC(=O)CN2CCN(c3ccc(F)cc3)CC2)cc1 | / | -4 | 16 | 64* | / | /
COc1ccc(CN(C)C[C@H]2OCCCC[C@@H](C)Oc3ccc(NS(=O)(=O)c4ccc(OC)cc4)cc3C(=O)N([C@H](C)CO)C[C@@H]2C)cc1 | 4 | -5 | -7 | -12[16.7 µM] | 5 | -3
CCOc1ccc(N(CC)C(=O)COc2cc(=O)n(C)c3ccccc23)cc1 | -9 | -16 | 5 | -1 | 2 | 8.8*
O=C(Nc1ccc2c(c1)OCO2)Nc1ccc2c(c1)OCO2 | / | -5 | -193 | -10 | -67 | -1
Cc1cc(NC2CCCC2)n2ncc(-c3ccccc3)c2n1 | 5 | 32 | -2 | -200 | 62* | 4
NC(c1csc(NC(=O)Nc2ccccc2)n1)C1CCCCC1 (configuration not stated) | -8 | 5 | -3 | 57* | -8 | 6
C[C@@H]1CN([C@@H](C)CO)C(=O)c2cc(NC(=O)c3ccncc3)ccc2O[C@H]1CN(C)Cc1ccncc1 | 6 | -4 | 20 | 67*[16.7 µM] | 0 | 7
O=S(=O)(c1ccccc1)N1CCC(O)(CSc2ccc(Cl)cc2)CC1 | 0 | / | / | 61* | / | /
C=C1SC(Nc2c(C)cc(C)cc2C)=NC12CCCCC2 | 1 | 21 | 1 | 7 | 7 | 11*
CCCCCCOc1ccc(/C(C)=N/NC2=NCCN2)cc1[N+](=O)[O-] | / | -7 | 10 | -13 | 59* | -1
C[C@@H]1CN([C@@H](C)CO)S(=O)(=O)c2ccc(/C=C/c3ccccc3)cc2O[C@@H]1CN(C)C(=O)CN1CCOCC1 | -3 | 4 | -6 | -3[16.7 µM] | -5 | 3
CCOc1ccc(NC(=O)COc2ccc(C(=O)NCCc3ccccc3)cc2)cc1 | / | -10 | 73* | / | -9 | -1
CCOC(=O)[C@H]1[C@H]2COc3ccccc3[C@@H]2N2C(=O)c3c(C)cc(C)cc3NC(=O)[C@@]12C | 49 | -16 | 3 | 89* | 1 | 0
CCN(CC)C(=O)c1sc(NC(=O)c2ccc3c(c2)OCO3)c(C#N)c1C | 15 | / | -2 | 19 | / | /
COc1ccc(NC(=O)N(C)C[C@H]2OCCCC[C@@H](C)Oc3ccc(NC(=O)Nc4ccc(C(F)(F)F)cc4)cc3C(=O)N([C@@H](C)CO)C[C@@H]2C)cc1 | 26 | 19 | 77* | 23[16.7 µM] | 7 | 7
O=C1C=CC(=C(c2ccc(O)cc2)c2ccc(O)cc2)C=C1 | / | -40 | 106* | 27 | 18 | -5
C[C@H](CO)N1C[C@H](C)[C@H](CN(C)S(=O)(=O)c2ccc(F)cc2)Oc2ccc(NC(=O)c3ccncc3)cc2CC1=O | -3 | 8 | -14 | / | 1 | 2
CCS(=O)(=O)N1CC(=O)N2[C@H](CO)[C@@H](c3ccc(C#CCC(C)C)cc3)[C@@H]2C1 | -2 | -10 | -5 | / | 1 | 11*
NCC[C@H]1CC[C@@H](NS(=O)(=O)c2ccc(Cl)cc2)[C@H](CO)O1 | 3 | 5 | 2 | 0[16.7 µM] | 10 | -2
SMILES | PGC1a acetyl inh | INS-1E GSIS act | PAX8 inh HTS | HIV Env fusion | EWS-Fli block | CFTR F508del cor
CCS(=O)(=O)NCC[C@H]1CC[C@H](NC(=O)C2CC2)[C@@H](CO)O1 | 2 | 1 | / | / | -3 | 2
Cc1ccc(-c2csc3ncnc(NCCN4CCOCC4)c23)cc1 | 28 | / | 3 | ? | / | /
CC1CCCN(c2ccc([N+](=O)[O-])cc2C(=O)c2ccccc2)C1 (configuration not stated) | / | 9 | 57 | -16 | 59* | /
O=C(C=Cc1ccccc1)c1c[nH]c2ccccc2c1=O | 29 | -25 | 86* | -268 | -24 | -10
CN(C)c1ccc2c(c1)[C@H]1C[C@H](CC(=O)O)O[C@@H](CO)[C@H]1O2 | 9 | 6 | -9 | -8[16.7 µM] | 2 | -1
COc1cccc(/C=N/Nc2ccc(C(=O)O)cc2)c1O | -8 | 0 | 108* | 86* | -11 | -2
COc1cc(/C=C2\SC(=O)NC2=O)ccc1Oc1ccc([N+](=O)[O-])cc1[N+](=O)[O-] | / | -37 | -2 | -2 | 16 | 0
CCN1C(=O)[C@@H]2[C@@H](c3ccc(-c4ccc(Cl)c(Cl)c4)cc3)N3CCCC[C@@]3(C(=O)OC)[C@@H]2C1=O | 2 | / | 3 | 63* | -6 | 3
O=C(NCc1ccccn1)[C@@H]1[C@@H](CO)[C@@H]2Cn3c(cccc3=O)[C@H]1N2CC1CCCC1 | 9 | 10 | / | / | -1 | 2
Cc1ccc2c(c1)c(C1=c3ccccc3=NC1=O)c(O)n2C | / | 3 | 7 | -5 | 64* | -5
C[C@H](CO)N1C[C@H](C)[C@H](CN(C)Cc2ccncc2)Oc2cc(-c3ccccc3)ccc2S1(=O)=O | -1 | -30 | / | 11[16.7 µM] | 5 | 0
CCCCn1nc(C(=O)NC2CCCCCC2)c2ccccc2c1=O | -1 | 2 | -4 | 21 | 14 | 0
